In the supplement of paper PMC10849652:
Targets with a hit are over-represented here; the source holds about 8,800 in all. About 0.5% of all pairs of compound and target were hits.

Key:
Experiment in all cases: log2 fold change, soluble protein after heating vs DMSO (PISA); higher = thermal stabilisation; K562 lysate, 10 uM; active = over 0.2 and 3.5 SD of the protein, either way, in both replicates (recomputed)
ibrutinib = compound: C=CC(=O)N1CCC[C@@H](n2nc(-c3ccc(Oc4ccccc4)cc3)c3c(N)ncnc32)C1 [ibrutinib]
Outline: (§1)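 The values are log-two fold changes in thermal stability compared with solvent controls and come from duplicates. They were obtained by TMTpro 16plex LC-MS/MS, with channel sums equalised, on the supernatant after 21,000xg for 90 min. That supernatant came from crude K562 extract at 1 mg/mL protein treated with 10 μM compound for 30 min, heated for 3 min across 48°C-58°C, pooled and brought to 0.5% NP-40 at 4°C.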

[1] = compound: CC(=O)c1cnc2ccc(-c3cc(Cl)c(O)c(Cl)c3)nc2c1N[C@H]1CC[C@H](CN(C)C)CC1
Outline: as §1

ralimetinib = compound: CC(C)(C)Cn1c(N)nc2ccc(-c3[nH]c(C(C)(C)C)nc3-c3ccc(F)cc3)nc21 [ralimetinib]
Outline: as §1

[2] = compound: CC(C)(O)CC(=O)NCCn1ccc2ncnc(Nc3ccc(Oc4cccc(C(F)(F)F)c4)c(Cl)c3)c21
Outline: as §1

[3] = compound: CC(C)C1=C2N=C(C=C(N2N=C1)NCC3=CC=CC=C3)NCCCCCCN
Outline: as §1

[4] = compound: CC1=C(C(CC(=O)N1)C2=CC=C(C=C2)C(F)(F)F)C(=O)NC3=C(C=C4C(=C3)C=NN4)F
Outline: as §1

[5] = compound: CC1=C(C2=C(C=C1)C(=O)C3=CC=CC=C3N2CCCN)C
Outline: as §1

[6] = compound: CC1=C(C=C(C=C1)NC(=O)C2=CC(=CC=C2)C(C)(C)C#N)NC3=CC4=C(C=C3)N=CN(C4=O)C
Outline: as §1

[7] = compound: CC1=C(C=C(C=C1)NC(=O)C2=CC(=CC=C2)N(C)C)NC(=O)C3=CC=C(C=C3)O
Outline: as §1

[8] = compound: CC1=CC=C(C=C1)SC2=C3C=C(SC3=CN=C2)C(=O)N
Outline: as §1

vemurafenib = compound: CCCS(=O)(=O)Nc1ccc(F)c(C(=O)c2c[nH]c3ncc(-c4ccc(Cl)cc4)cc23)c1F [vemurafenib]
Outline: as §1

[9] = compound: CCCS(=O)(=O)Nc1ccc(F)c(C(=O)c2c[nH]c3ncc(Cl)cc23)c1F
Outline: as §1

barasertib = compound: CCN(CCCOc1ccc2c(Nc3cc(CC(=O)Nc4cccc(F)c4)[nH]n3)ncnc2c1)CCOP(=O)(O)O [barasertib]
Outline: as §1

[10] = compound: CC[C@@H]1C(=O)N(C)c2cnc(Nc3ccc(C(=O)NC4CCN(C)CC4)cc3OC)nc2N1C1CCCC1
Outline: as §1

volasertib = compound: CC[C@@H]1C(=O)N(C)c2cnc(Nc3ccc(C(=O)N[C@H]4CC[C@H](N5CCN(CC6CC6)CC5)CC4)cc3OC)nc2N1C(C)C [volasertib]
Outline: as §1

[11] = compound: CCn1c(C(=O)N(C2CC2)C2CC2)cc2c3c(ncn3C)c(Nc3cc(C)n(C)n3)nc21
Outline: as §1

[12] = compound: CCn1cc(-c2ccnc3[nH]c(-c4cccc(CN(C)C)c4)cc23)c(-c2ccc(NC(=O)N(C)C)cc2)n1
Outline: as §1

[13] = compound: CN1CCC(CNc2ccc3ncc(-c4cccc(OC(F)(F)F)c4)n3n2)CC1
Outline: as §1

saracatinib = compound: CN1CCN(CCOc2cc(OC3CCOCC3)c3c(Nc4c(Cl)ccc5c4OCO5)ncnc3c2)CC1 [saracatinib]
Outline: as §1

sotrastaurin = compound: CN1CCN(c2nc(C3=C(c4c[nH]c5ccccc45)C(=O)NC3=O)c3ccccc3n2)CC1 [sotrastaurin]
Outline: as §1

Measured: log2 fold change

MORF4L1 isoform 2 (UniProt Q9UBU8)
Sequence of UniProt Q9UBU8 (Q9UBU8 whole entry, looked up): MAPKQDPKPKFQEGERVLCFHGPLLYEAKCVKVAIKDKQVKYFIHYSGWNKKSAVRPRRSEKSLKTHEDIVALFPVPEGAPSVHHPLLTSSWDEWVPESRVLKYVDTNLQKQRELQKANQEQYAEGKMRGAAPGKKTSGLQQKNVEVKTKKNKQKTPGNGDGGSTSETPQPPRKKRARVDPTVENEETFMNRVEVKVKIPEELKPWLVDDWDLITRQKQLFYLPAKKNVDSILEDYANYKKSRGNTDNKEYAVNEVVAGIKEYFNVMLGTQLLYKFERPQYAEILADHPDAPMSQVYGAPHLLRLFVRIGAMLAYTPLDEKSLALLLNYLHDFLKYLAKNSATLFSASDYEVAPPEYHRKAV
inactive: ibrutinib -0.038 | [1] -0.012 | ralimetinib 0.011 | [2] -0.062 | [3] 0.019 | [4] -0.034 | [5] -0.089 | [6] 0.01 | [7] 0.003 | [8] 0.021 | vemurafenib 0.034 | [9] -0.017 | barasertib 0.007 | [10] 0.016 | volasertib 0 | [11] -0.005 | [12] -0.036 | [13] 0.131 | saracatinib 0.038 | sotrastaurin 0.019

LZTS1 (UniProt Q9Y250)
Sequence of UniProt Q9Y250 (Q9Y250 whole entry, looked up): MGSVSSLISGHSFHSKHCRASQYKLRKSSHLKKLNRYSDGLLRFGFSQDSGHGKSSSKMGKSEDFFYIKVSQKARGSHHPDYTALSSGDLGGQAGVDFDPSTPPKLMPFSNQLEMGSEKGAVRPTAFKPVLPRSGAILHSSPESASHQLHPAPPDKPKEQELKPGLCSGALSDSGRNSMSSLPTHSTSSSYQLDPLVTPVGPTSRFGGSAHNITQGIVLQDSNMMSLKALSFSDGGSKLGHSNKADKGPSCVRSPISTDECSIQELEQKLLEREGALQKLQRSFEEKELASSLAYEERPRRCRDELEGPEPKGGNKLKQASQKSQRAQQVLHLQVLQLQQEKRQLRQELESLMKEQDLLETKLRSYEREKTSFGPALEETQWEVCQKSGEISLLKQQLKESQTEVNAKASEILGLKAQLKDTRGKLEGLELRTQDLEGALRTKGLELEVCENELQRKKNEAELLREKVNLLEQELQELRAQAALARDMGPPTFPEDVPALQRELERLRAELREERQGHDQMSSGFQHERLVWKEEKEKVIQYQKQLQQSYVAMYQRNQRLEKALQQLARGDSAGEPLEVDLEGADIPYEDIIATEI
inactive: ibrutinib 0.104 | [1] -0.008 | ralimetinib 0.049 | [2] -0.176 | [3] 0.116 | [4] -0.028 | [5] -0.233 | [6] 0.705 | [7] -0.111 | [8] -0.007 | vemurafenib -0.047 | [9] -0.034 | barasertib 0.218 | [10] 0.042 | volasertib 0.074 | [11] -0.53 | [12] 0.493 | [13] -0.132 | saracatinib 0 | sotrastaurin -0.116

LSG1 (UniProt Q9H089)
Sequence of UniProt Q9H089 (Q9H089 whole entry, looked up): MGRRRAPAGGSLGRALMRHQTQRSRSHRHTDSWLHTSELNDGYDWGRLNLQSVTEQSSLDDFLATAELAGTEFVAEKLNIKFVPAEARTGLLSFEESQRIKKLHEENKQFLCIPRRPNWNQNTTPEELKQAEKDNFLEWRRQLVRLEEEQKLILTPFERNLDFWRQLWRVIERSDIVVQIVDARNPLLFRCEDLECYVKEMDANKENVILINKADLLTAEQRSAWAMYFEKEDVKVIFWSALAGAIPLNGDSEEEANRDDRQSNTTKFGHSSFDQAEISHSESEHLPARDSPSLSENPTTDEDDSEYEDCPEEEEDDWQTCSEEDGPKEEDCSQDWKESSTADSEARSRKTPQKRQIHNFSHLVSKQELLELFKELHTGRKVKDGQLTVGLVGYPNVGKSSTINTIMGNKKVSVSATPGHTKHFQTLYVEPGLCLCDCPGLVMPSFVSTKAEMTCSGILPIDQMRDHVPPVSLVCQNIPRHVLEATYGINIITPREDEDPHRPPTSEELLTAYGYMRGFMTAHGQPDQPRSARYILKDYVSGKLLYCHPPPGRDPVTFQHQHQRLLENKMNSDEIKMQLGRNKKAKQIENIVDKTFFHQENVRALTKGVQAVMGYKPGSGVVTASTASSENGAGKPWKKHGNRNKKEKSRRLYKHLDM
inactive: ibrutinib -0.083 | [1] -0.033 | ralimetinib 0.026 | [2] 0.052 | [3] 0.032 | [4] 0.004 | [5] -0.187 | [6] 0.012 | [7] 0.013 | [8] 0.031 | vemurafenib -0.056 | [9] 0.046 | barasertib 0.037 | [10] -0.084 | volasertib -0.065 | [11] -0.01 | [12] -0.124 | [13] 0.064 | saracatinib 0.043 | sotrastaurin 0.024

MORC3 (UniProt Q14149)
Sequence of UniProt Q14149 (Q14149 whole entry, looked up): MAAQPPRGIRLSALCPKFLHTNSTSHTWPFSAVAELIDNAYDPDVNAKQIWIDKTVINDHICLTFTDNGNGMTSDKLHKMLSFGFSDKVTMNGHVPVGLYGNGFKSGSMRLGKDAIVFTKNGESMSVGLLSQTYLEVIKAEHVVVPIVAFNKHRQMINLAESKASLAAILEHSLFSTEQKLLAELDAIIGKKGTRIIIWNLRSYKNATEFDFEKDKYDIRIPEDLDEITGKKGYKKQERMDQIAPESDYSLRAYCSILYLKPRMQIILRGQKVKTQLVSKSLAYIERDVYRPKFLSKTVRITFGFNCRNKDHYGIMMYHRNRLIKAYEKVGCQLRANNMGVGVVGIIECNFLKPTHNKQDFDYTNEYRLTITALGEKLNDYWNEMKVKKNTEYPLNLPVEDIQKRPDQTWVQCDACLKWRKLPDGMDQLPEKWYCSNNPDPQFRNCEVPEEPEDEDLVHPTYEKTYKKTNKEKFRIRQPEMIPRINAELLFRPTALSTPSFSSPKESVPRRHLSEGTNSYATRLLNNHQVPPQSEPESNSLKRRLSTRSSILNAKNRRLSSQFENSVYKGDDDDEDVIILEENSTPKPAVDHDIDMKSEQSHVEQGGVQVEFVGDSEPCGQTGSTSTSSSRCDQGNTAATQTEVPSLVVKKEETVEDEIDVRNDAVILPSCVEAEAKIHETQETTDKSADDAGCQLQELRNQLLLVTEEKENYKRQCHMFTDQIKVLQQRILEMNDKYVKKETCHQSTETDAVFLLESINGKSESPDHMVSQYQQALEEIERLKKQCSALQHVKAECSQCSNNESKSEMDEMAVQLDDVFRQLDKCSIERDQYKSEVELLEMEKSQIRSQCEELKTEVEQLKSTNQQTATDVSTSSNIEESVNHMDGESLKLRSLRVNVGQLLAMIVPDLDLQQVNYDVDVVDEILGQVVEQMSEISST
inactive: ibrutinib 0.004 | [1] -0.023 | ralimetinib 0.021 | [2] 0.013 | [3] -0.007 | [4] 0.007 | [5] -0.032 | [6] -0.021 | [7] 0.021 | [8] -0.027 | vemurafenib 0.025 | [9] 0.01 | barasertib 0.019 | [10] -0.03 | volasertib -0.077 | [11] 0.007 | [12] -0.007 | [13] -0.055 | saracatinib 0.004 | sotrastaurin 0.006

KNOP1 (UniProt Q1ED39)
Sequence of UniProt Q1ED39 (Q1ED39 whole entry, looked up): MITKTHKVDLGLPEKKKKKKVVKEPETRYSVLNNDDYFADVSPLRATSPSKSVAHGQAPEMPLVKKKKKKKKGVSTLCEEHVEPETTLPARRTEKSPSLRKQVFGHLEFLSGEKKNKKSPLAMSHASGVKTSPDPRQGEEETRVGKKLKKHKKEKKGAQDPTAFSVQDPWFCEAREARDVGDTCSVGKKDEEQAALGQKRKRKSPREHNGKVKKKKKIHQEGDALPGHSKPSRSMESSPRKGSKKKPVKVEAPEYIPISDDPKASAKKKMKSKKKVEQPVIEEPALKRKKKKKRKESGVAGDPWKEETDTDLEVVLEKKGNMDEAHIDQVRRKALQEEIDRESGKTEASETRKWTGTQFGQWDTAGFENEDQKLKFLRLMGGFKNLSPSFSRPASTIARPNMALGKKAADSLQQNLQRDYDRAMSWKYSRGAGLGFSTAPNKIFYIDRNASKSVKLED
inactive: ibrutinib -0.079 | [1] -0.096 | ralimetinib -0.096 | [2] -0.133 | [3] -0.031 | [4] 0.052 | [5] -0.114 | [6] 0.155 | [7] -0.033 | [8] -0.118 | vemurafenib -0.285 | [9] 0.026 | barasertib -0.014 | [10] 0.315 | volasertib 0.056 | [11] -0.161 | [12] 0.016 | [13] 0.012 | saracatinib -0.029 | sotrastaurin -0.063

MORC2 (UniProt Q9Y6X9)
Sequence of UniProt Q9Y6X9 (Q9Y6X9 whole entry, looked up): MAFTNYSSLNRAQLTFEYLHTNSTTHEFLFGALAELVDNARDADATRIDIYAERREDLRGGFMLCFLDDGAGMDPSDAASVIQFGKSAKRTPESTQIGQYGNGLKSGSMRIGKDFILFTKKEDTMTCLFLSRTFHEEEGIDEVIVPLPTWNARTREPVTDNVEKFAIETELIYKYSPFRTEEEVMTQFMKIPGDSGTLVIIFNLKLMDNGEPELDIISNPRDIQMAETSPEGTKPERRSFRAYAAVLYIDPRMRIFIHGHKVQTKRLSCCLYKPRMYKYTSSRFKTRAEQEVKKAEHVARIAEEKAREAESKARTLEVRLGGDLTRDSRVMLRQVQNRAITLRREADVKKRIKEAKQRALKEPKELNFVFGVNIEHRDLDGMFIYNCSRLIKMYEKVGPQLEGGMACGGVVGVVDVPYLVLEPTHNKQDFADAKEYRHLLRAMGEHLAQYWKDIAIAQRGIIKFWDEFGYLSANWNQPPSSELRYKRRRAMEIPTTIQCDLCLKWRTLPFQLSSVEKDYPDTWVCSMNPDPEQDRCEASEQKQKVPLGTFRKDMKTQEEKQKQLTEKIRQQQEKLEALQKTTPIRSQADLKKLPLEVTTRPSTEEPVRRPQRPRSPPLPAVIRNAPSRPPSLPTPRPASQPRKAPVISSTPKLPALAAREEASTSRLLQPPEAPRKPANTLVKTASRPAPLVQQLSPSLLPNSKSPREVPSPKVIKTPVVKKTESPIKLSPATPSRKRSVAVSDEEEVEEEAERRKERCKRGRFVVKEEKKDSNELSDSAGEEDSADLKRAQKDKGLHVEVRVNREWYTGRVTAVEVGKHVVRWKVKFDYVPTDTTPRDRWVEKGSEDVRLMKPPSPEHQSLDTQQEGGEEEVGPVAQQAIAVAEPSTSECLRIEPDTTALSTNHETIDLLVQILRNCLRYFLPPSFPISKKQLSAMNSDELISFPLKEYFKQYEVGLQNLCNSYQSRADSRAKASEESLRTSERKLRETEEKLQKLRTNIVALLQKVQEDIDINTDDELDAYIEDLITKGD
inactive: ibrutinib 0.065 | [1] 0.02 | ralimetinib 0.054 | [2] -0.035 | [3] -0.039 | [4] -0.001 | [5] -0.026 | [6] -0.037 | [7] 0.072 | [8] 0.004 | vemurafenib 0.049 | [9] 0.01 | barasertib 0.054 | [10] 0.022 | volasertib 0.002 | [11] -0.006 | [12] -0.041 | [13] 0.008 | saracatinib 0.042 | sotrastaurin 0.037

MECR (UniProt Q9BV79)
Sequence of UniProt Q9BV79 (Q9BV79 whole entry, looked up): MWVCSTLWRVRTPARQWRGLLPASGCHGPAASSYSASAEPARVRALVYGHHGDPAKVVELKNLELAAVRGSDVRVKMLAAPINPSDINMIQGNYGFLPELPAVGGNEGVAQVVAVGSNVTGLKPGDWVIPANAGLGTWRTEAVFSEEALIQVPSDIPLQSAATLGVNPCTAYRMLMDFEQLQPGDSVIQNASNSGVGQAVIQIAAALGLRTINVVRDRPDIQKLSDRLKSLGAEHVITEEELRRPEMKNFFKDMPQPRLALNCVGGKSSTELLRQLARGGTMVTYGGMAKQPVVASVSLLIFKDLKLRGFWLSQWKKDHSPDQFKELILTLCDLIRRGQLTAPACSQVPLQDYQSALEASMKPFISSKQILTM
inactive: ibrutinib 0.025 | [1] -0.029 | ralimetinib -0.006 | [2] -0.049 | [3] 0.008 | [4] 0.008 | [5] 0.058 | [6] -0.006 | [7] 0.006 | [8] 0.011 | vemurafenib 0.055 | [9] 0.035 | barasertib 0.008 | [10] -0.05 | volasertib -0.008 | [11] 0.004 | [12] -0.043 | [13] 0.023 | saracatinib 0.095 | sotrastaurin -0.007

MAPK14 isoform 2 (UniProt Q16539)
Sequence of UniProt Q16539 (Q16539 whole entry, looked up): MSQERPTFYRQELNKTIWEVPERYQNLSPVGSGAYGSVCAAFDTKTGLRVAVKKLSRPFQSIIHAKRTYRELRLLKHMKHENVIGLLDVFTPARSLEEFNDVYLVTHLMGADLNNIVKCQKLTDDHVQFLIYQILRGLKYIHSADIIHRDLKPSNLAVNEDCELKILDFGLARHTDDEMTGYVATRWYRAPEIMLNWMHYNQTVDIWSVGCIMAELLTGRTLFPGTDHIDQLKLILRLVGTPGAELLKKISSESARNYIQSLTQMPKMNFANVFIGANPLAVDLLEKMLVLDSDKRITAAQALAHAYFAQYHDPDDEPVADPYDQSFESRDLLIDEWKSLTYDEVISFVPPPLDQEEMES
active: ralimetinib 0.97 | [6] 0.973
inactive: ibrutinib 0.03 | [1] 0.249 | [2] -0.047 | [3] -0.003 | [4] 0.02 | [5] -0.027 | [7] 0.419 | [8] 0.011 | vemurafenib 0.189 | [9] 0.046 | barasertib 0.079 | [10] -0.076 | volasertib -0.078 | [11] 0.003 | [12] 0.303 | [13] -0.101 | saracatinib 0.192 | sotrastaurin -0.029
